# From PubChem BioAssay (NCI)
# Where “and” joins values, the source holds several entries; their conditions need not be identical. Equal values may be shown once. The panel holds about 83,000 compounds, 20% with a hit somewhere; the sample as a whole holds those more often.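 Activity criterion: percent growth below 10, measured after cells in 96-well plates were exposed to a single compound concentration for 48 hours.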 Calls of active or inactive are those of the source.
# Test system: SN12C renal
# Assay: NCI-60 one-dose screen, 48 h (100 = growth as untreated, 0 = no growth, -100 = all killed)
# Conditions: 10 µM
# Protocol: Growth inhibition of the SN12C human tumor cell line is measured as a screen for anti-cancer activity. Cells are grown in 96 well plates and exposed to the test compound for 48 hours. Compounds are tested at a single concentration, which is 10^-5 M for most compounds. The reported endpoint is percent growth (GI% or GIPRCNT), where numbers from 0 - 100% represent growth inhibition, and numbers from -100% - 0 represent cell death. For example, a value of 40 represents 60% growth inhibition. A value of 0 means no net growth occurred over the course of the experiment. A value of -40 indicates 40% of cells at the beginning of the experiment died by the end of the experiment. A value of -100 means all cells are dead at the end of the experiment.
# NCI-60 Human Tumor Cell Lines Screen was performed using the standard one-dose NCI protocol, which is described in more detail at https://dtp.cancer.gov/discovery_development/nci-60/default.htm.
# Compounds with GIPRCNT values below 10 were considered active. Activity score was based on GIPRCNT using the following formula: […]
# Score is 0 for GIPRCNT values of 100 or above, 50 for GIPRCNT values of 0, and 100 for GIPRCNT values of -100.
row,Compound,growth
1,O=C(O)c1sccc1O,76.3% (inactive)

# Same assay, conditions: 10 µM unless noted
row,Compound,growth
1,Cn1c(SSc2ccc(-c3cccnc3)n2C)ccc1-c1cccnc1,100% (inactive) and 114% (inactive)
2,Cn1cnc([N+](=O)[O-])c1Sc1ncnc2nc[nH]c12,75.8% (inactive) and 83.2% (inactive)
3,CN(C)CCCN1c2ccccc2Sc2ccc(Cl)cc21,66.7% (inactive) and 117% (inactive) and 78.8% (inactive)
4,CCN(CC)C(=S)SSC(=S)N(CC)CC,78.9% (inactive) and 106% (inactive)
5,c1ccc(N(c2ccccc2)c2ccccc2)cc1,106% (inactive)
6,O=C(O)C1(C(=O)O)CCC1.[NH2-].[NH2-].[Pt+2],102% (inactive) and 103% (inactive)
7,CCOc1ccc2c(S(=O)(=O)O)cccc2c1[N+](=O)[O-],106% (inactive) and 103% (inactive)
8,O=C(/C=C\c1ccnc2ccccc12)c1ccc([N+](=O)[O-])cc1,96.9% (inactive) and 86.2% (inactive)
9,O=C1CCN(Cc2ccccc2)C(=S)N1,104% (inactive) and 95.6% (inactive)
10,Oc1c(Cl)cc(Cl)cc1Sc1cc(Cl)cc(Cl)c1O,26.8% (inactive) and -26.6% (active) and 72.8% (inactive)
11,Cc1cccc(/C=C\C(=O)c2ccc(Cl)cc2)c1,94.9% (inactive) and 97% (inactive)
12,CN(C)c1ccc(C(=C2C=CC(=[N+](C)C)C=C2)c2ccccc2Cl)cc1,-42% (active) and -50.3% (active)
13,S=C(S)N1CCCC1,96.4% (inactive) and 109% (inactive)
14,CC(=O)c1ccc2c(c1)N(CCCN1CCN(CCO)CC1)c1ccccc1S2,99% (inactive) and 53.6% (inactive)
15,Oc1ccc(/C=C/c2ccccc2)cc1,74.5% (inactive) and 72.4% (inactive)
16,CCN(CC)CCC(CNc1c2ccc([N+](=O)[O-])cc2nc2cc(OC)c(OC)cc12)c1ccccc1 (stereo not given),-27.1% (active) and -91.6% (active)
17,CCN(CC)CCNc1ccc(C)c2sc3ccccc3c(=O)c12 (tested in a mixture with another compound),35.1% (inactive) and 36.4% (inactive)
18,CC1=NN(c2ccccc2)C(=O)C1C(=O)c1ccccc1 (stereo not given),108% (inactive)
19,O=[N+]([O-])c1ccc(Oc2ccccc2)cc1,120% (inactive) and 116% (inactive)

row,Compound,growth
1,Clc1nc(Oc2ccccc2)nc(-c2cn(-c3ccccc3)c3ccccc23)n1,85.9% (inactive)
2,CCN(CC)CCCC(C)N(Cc1ccccc1)CC(O)c1ccc(Cl)cc1 (stereo not given),100% (inactive) and 104% (inactive)
3,O=C(Cc1cccc2ccccc12)N/N=C/c1ccc2c(c1)CCC2,84% (inactive)
4,O=C(O)CN(CCN(CC(=O)O)CC(=O)O)CCN(CC(=O)O)CC(=O)O,1.71% (active) and 99.1% (inactive) and 101% (inactive)
5,Clc1ccc(NC(Nc2ccc(Cl)cc2)C(Cl)(Cl)Cl)cc1,84% (inactive) and 111% (inactive)
6,Cc1cc(-c2ccc(NS(=O)(=O)c3ccccc3)c(C)c2)ccc1NS(=O)(=O)c1ccccc1,94.7% (inactive) and 98.4% (inactive)
7,Oc1ccccc1/C=N\NC(=S)N/N=C/c1ccccc1O,58.8% (inactive) and 51.3% (inactive)
8,CN(C)CCC(=O)c1ccc(Cl)cc1,97.9% (inactive) and 102% (inactive)
9,Oc1nc(NCCc2ccccc2)sc1/C=C1\C=Nc2ncccc21,33.5% (inactive) and 15.9% (inactive)
10,CCN(CC)CCc1nc(-c2ccccc2)no1,68% (inactive) and 80.8% (inactive)
11,C#CCN(C)Cc1ccccc1,95.7% (inactive) and 82.5% (inactive)
12,O=C1c2c(O)cc(O)cc2OC(c2ccc(O)c(O)c2)C1O (stereo not given),104% (inactive)
13,CC1=C(/C=C/C(C)=C/C=C/C(C)=C/C(=O)O)C(C)(C)CCC1,81% (inactive) and 85.3% (inactive) and 73.8% (inactive)
14,CC(/C=N/N1C(=O)c2ccccc2C1=O)c1ccccc1 (stereo not given),99.6% (inactive)
15,COc1ccc(Cn2c(NCCN=C(N)N)nc(=O)n(Cc3ccc(F)cc3)c2=O)cc1,91.4% (inactive) and 68.8% (inactive)
16,O=C1c2ccccc2C(=O)N1/N=C/c1ccc2c(c1)OCO2,86.3% (inactive)
17,CCOc1ccc2nc3cc(N)ccc3c(N)c2c1,18.5% (inactive)
18,Fc1ccccc1Nc1n[nH]c(=S)s1,99.9% (inactive)
19,N/C(=N\N=C\c1ccc2c(c1)OCO2)N/N=C\c1ccc2c(c1)OCO2,107% (inactive) and 89% (inactive)

# Same assay, conditions: 100 µM
row,Compound,growth
1,O=C(O)c1sccc1O,35.7% (inactive)
